# Test results: PubChem BioAssay AID743279 (National Center for Advancing Translational Sciences (NCATS), 2014)
# About 17,000 (4.7%) of roughly 360,000 compounds were called active. Not shown: some 5% with an inconclusive outcome. The full list was thinned out, with actives kept by preference. Values without a mark were called inactive. No stated cut-off is given here; in the data, active means activity change below about -50%; inconclusive means mostly about -30% to -49%; inactive means weaker than that.
# Assay: qHTS for Inhibitors of Inflammasome Signaling: IL-1-beta AlphaLISA Primary Screen
# Details: THP-1 LPS/ATP IL-1B secretion, 16 h; at 57.5 µM, stronger effect = lower value
# Outline: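 Secreted IL-1B measured by AlphaLISA bead assay after 16 h compound exposure of THP-1 cells; compounds (final up to 57.5 uM) added 1 h before LPS (250 ng/mL) and ATP (1.25 mM) stimulation; lower signal means less secretion.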
# On the % scale 0 is the no-effect control and ±100 the full control effect.
row,SMILES,activity change
1,CCOC(=O)c1c(C)[nH]c2c1-c1ccccc1C(=O)C2=O,-53.9% (active)
2,O=C(NC1CCCCCC1)c1cccnc1Sc1ccc(Cl)cc1,1.6%
3,O=C(CCNS(=O)(=O)c1ccccc1)NCCCc1ccccc1,14.3%
4,CCOC(=O)N1C(=O)C[C@](Sc2ccc(C)cc2)(C(=O)OC)[C@H]1c1ccccc1,-13.1%
5,COCCNC(=O)/C(C#N)=C/c1cccc(OCc2ccccc2)c1,-8.24%
6,O=C(OCc1cn([C@H]2C[C@H](c3ccccc3)N(C(=O)c3cccs3)C[C@@H]2O)nn1)c1ccccc1,9.57%
7,CCn1c(SCC(=O)N2CCCC2=O)nc2ccccc21,-4.32%
8,COc1ccc(-c2cc(C(=O)N/N=C/c3cccnc3)c3ccccc3n2)c(OC)c1,-5.72%
9,COc1cccc(NC(=O)CN(C)C(=O)CSCc2nc3scc(-c4cccs4)c3c(=O)[nH]2)c1,-57.4% (active)
10,O=P(c1ccc2c(c1)OCCO2)(N1CCOCC1)N1CCOCC1,8.69%
11,Cc1cc(C(=O)CCl)c(C)n1CC1COc2ccccc2O1 (stereo unspecified),-68.9% (active)
12,O=C1N(c2ccc(Cl)cc2)C(c2ccc(Cl)cc2)N2CCCN12 (stereo unspecified),-5.15%
13,COc1ccc(-n2cnnc2SCC(=O)Nc2cccc(S(N)(=O)=O)c2)cc1,23.2%
14,Cc1[nH]c2ccccc2c1/C=N/NC(=O)CNC(=O)c1ccc2c(c1)OCO2,0%
15,CCOC(=O)c1cccc(NC(=O)CCn2nnc3ccccc32)c1,-9.21%
16,Cc1cccc(CN2CCC(CNC(=O)Nc3ccc(F)c(Cl)c3)CC2)c1,-107% (active)
17,COCC(C)NC(=O)CSc1nc2nn(-c3ccccc3)c(=O)c-2c2n1CCCCC2 (stereo unspecified),-2.5%
18,CN1CCN(c2ccc(NC(=O)c3cc(Cl)c4c(c3)OCCO4)cc2)CC1,-19%
19,CCOc1cc(/C=C2\C(=N)N3N=C(C)SC3=NC2=O)ccc1OCCOc1ccccc1,4.36%
20,O=C(NN=Cc1ccc(N2CCOCC2)cc1)c1cc2ccccc2cc1O,-24%
21,Cc1nn(Cc2ccc(Cl)cc2)c(Cl)c1/C=N/NC(=O)c1cccnc1,-70.6% (active)
22,CCCCNC(=O)OC1CC2CC1[C@H]1CCCCN1C2=O (stereo partly specified),12.3%
23,CCOC(=O)C1CCN(C(=O)c2ccc3c(=O)n4nc(Nc5ccccc5CC)sc4nc3c2)CC1,-8.29%

row,SMILES,activity change
1,COC(=O)c1cc(S(=O)(=O)NC2CCN(Cc3ccccc3)CC2)cn1C,-1.73%
2,CCOC(=O)c1ccccc1OC(=O)Oc1ccccc1C(=O)OCC,-16.9%
3,Cc1nc(SCC(=O)c2ccccc2)c([N+](=O)[O-])[nH]1,23.3%
4,O=C1Nc2ccccc2-n2nnnc2C1N1CCN(c2cccc(C(F)(F)F)n2)CC1 (stereo unspecified),-29.2%
5,COCCn1c(SCC(=O)Nc2ccc(F)cc2F)nc2c(c1=O)SCC2,18.2%
6,COc1ccc(CC(=O)NC(C)c2ccc(Cl)c(Cl)c2)cc1S(=O)(=O)N1CCOCC1 (stereo unspecified),-9.07%
7,O=C(NC1CCN(Cc2ccccc2)CC1)c1ccc(Oc2cc(Cl)cc(Cl)c2)o1,-70.1% (active)
8,COC(=O)c1ccccc1NC(=O)Cc1ccccc1OC,7.67%
9,COc1ccc(N2C(=O)C3C(C2=O)C(C(=O)c2ccccc2)N2CCCC32)cc1 (stereo unspecified),-82.1% (active)
10,CCC(C(=O)NCc1cccnc1)n1nc(C)c2sc3ccccc3c2c1=O (stereo unspecified),-16.1%
11,C/C(=N\N(C)C)c1ccc(OCCOc2ccc([N+](=O)[O-])cc2)cc1,-52.7% (active)
12,COCCCNC(=O)/C(C#N)=C/c1c(N2CCCCCC2)nc2ccccn2c1=O,-20.1%
13,C#CCOc1ccc(/C=C2/C(=O)NN(c3ccccc3)C2=O)cc1OC,11.3%
14,CNc1cncc(-c2cccc(C(=O)N3CCOCC3)c2)n1,-12.2%
15,CC(=O)c1c(N2CCOCC2)nc(=S)n(-c2cc(C)ccc2C)c1C,-14.3%
16,COC(=O)c1ccccc1N=NNc1ccc([N+](=O)[O-])cc1,-18.2%
17,Cn1c(SCC(=O)Nc2ccc(Br)cc2F)nnc1-c1ccco1,-12.1%
18,C(=N/Nc1cc(N2CCOCC2)nc(N2CCOCC2)n1)/c1ccccc1,-78.9% (active)
19,CCc1ccc(OC2(C)CCN(CCOc3ccc(C)cc3)C2)cc1 (stereo unspecified),-10%
20,COc1ccc(C(CCN(Cc2ccc(OC)c(OC)c2)C(=O)CCl)c2ccccc2)cc1 (stereo unspecified),-101% (active)
21,C=CCN1CCN(c2ccncc2S(=O)(=O)N2CCN(C)CC2)CC1,-7.51%
22,COc1nc(N=C(N)N)nc2c(C)cccc12,-63.3% (active)
23,CC[C@@H]1CC2=C(C(=O)OC(C)(C)O2)[C@@H](CC)O1,22.9%

row,SMILES,activity change
1,Cn1cccc1/C=N/NC(=O)c1ccc(OC(F)(F)C(F)F)cc1,81.3%
2,Cc1ccc(N(C(=O)c2snc(C(N)=O)c2N)C(C(=O)NCC2CCCO2)c2c[nH]c3ccccc23)cc1 (stereo unspecified),-66.2% (active)
3,O=C(NCCc1ccc(F)cc1)c1ccc(S(=O)(=O)N2CCCCC2)cc1,7.26%
4,O=C(Nc1nnc(C2CC2)s1)c1ccccn1,12.6%
5,CC(C)(C)OC(=O)NNc1c2ccccc2nc2ccccc12,-75.9% (active)
6,CCCCN(C(=O)c1cccc(N2C(=O)c3ccccc3C2=O)c1)c1c(N)n(CCCC)c(=O)[nH]c1=O,13%
7,O=C(c1ccc(Cl)c([N+](=O)[O-])c1)N1CCN(c2ccccc2)CC1,-26.9%
8,Cc1ccc(SCC(=O)N2CCN(c3ccc(F)cc3)CC2)cc1,-12.4%
9,Cc1ccc(-c2nn(-c3cccc(F)c3)cc2CNCCc2ccncc2)o1,-77.5% (active)
10,Cc1cc(NC(=O)CSc2ncc(C(F)(F)F)cc2Cl)no1,-7.22%
11,Fc1ccc(-c2ccc(NCCN3CCOCC3)nn2)cc1,-8.39%
12,CC1(c2cccc(Br)c2)NC(=O)N(CC(=O)NCCC2=CCCCC2)C1=O (stereo unspecified),1.79%
13,CCOC(=O)c1c(CN2CCOCC2)n(-c2ccccc2)c2ccc(O)cc12,-54.1% (active)
14,COC1=NC2=NCCN2C(OC)=N1,0.792%
15,C=CCNc1scc(-c2ccccc2)[n+]1CC=C,-19.1%
16,O=C(NCc1ccccc1)C1C(=O)N(Cc2ccccc2)C(=O)C1C1(O)CCCC1 (stereo unspecified),-0.107%
17,CC(CC(=O)O)C(=O)c1ccc(Cl)c([N+](=O)[O-])c1 (stereo unspecified),-17.6%
18,CCC(C)Sc1nc2c(c(=O)[nH]c(=O)n2C)n1CC(O)COc1cccc2ccccc12 (stereo unspecified),23.6%
19,COc1ccc(/C=C/C(=O)c2ccc(NS(=O)(=O)c3ccc(C)cc3)cc2)cc1O,-103% (active)
20,COc1ccc2nc(-c3ccccn3)ccc2c1,19.8%
21,COC(=O)c1ccc(CNC(=O)Cn2cc(C)c(=O)[nH]c2=O)cc1,15.5%
22,CCc1nc2ccc(C(=O)NCc3ccc(OC)cc3)cn2c1N(CC)Cc1cccc(Br)c1,-70.8% (active)
23,O=C(OCc1cc(Cl)ccc1OC(F)F)c1cccnc1,26%

row,SMILES,activity change
1,Cc1cc(C)c(NC(=O)CSc2nc3ccncc3[nH]2)c(C)c1,-69.3% (active)
2,Cc1nn(C)c(Cl)c1CN1CCC(n2nccc2NC(=O)C2CCCC2)CC1,22.9%
3,Fc1ccc(N2N=C(c3cccs3)CC2c2ccco2)c(F)c1 (stereo unspecified),5.22%
4,CC(=O)Nc1cc(-c2cccc(CO)c2)cn2c(-c3cccc(C(F)(F)F)c3)cnc12,-13.6%
5,CCc1ccc(OCC2c3cc(OC)c(OC)cc3CCN2C(C)=O)cc1 (stereo unspecified),-10.3%
6,CCCCn1c(CN2CCN(CCO)CC2)nc2ccccc21,44.1%
7,O=C1NC[C@H](CCCCN2C[C@H](Cc3ccc(O)cc3)N(CC3CCCCC3)C(=O)C2=O)N(CCc2ccccc2)C1=O,4.81%
8,COc1cc2c(cc1OC)C(c1cccc([N+](=O)[O-])c1)=NCC2,-7.18%
9,CSc1ccc(CN2C(=O)NC3(CCCCCC3)C2=O)cc1,-60.4% (active)
10,C=CCSc1nc(Cc2ccc(Cl)cc2)nc2ccccc12,-12.9%
11,CC(=O)c1ccc(Oc2cc(C)nc(-n3nc(C)cc3C)n2)cc1,46.7%
12,CC(OC(=O)c1cccc(S(=O)(=O)N2CCOCC2)c1)C(=O)NCC1CCCCC1 (stereo unspecified),-2.42%
13,O=C(CCC1CCCN(C(=O)Cc2ccc(F)cc2)C1)N1CCN(c2ccccn2)CC1 (stereo unspecified),-15.7%
14,CCC1CCCCN1C(=O)CSc1nc(C)cc(C)n1 (stereo unspecified),-6.03%
15,CC(C)c1csc(CN2CCC(CO)(Cc3ccccc3)CC2)n1,-21.7%
16,CCN1C(=O)[C@@H]2[C@@H]3CN(S(=O)(=O)c4ccccc4C)[C@@H](c4ccc(Cl)cc4)[C@@H]3C(=O)C[C@@H]2C1=O,-15.9%
17,CCCS(=O)(=O)C(=C1Nc2ccccc2N1)S(=O)(=O)CCC,3.44%
18,CC1=C(C(=O)N(C)C)CC(CC(=O)NCCN2CCOCC2)C(=O)N1Cc1ccccc1 (stereo unspecified),17.7%
19,Cc1ccc(O)c(-c2cc(C(=O)Nc3c(C)n(C)n(-c4ccccc4)c3=O)[nH]n2)c1,0%
20,CC1=C(C(=O)N2CCOCC2)CC(CC(=O)NCc2cccs2)C(=O)N1CCCN1CCCC1=O (stereo unspecified),2.1%
21,C/C=C/C(=O)OCc1csc(CC(=O)Nc2ccccc2C)n1,13.6%
22,COc1ccc(OCC(O)CNC(=O)Nc2ccc(Cl)cc2)cc1 (stereo unspecified),5.19%
